According to paper PMC4336329 (PLoS ONE, 2015):
The whole screen tested about 310,000 compounds, of which about 14,000 (4.5%) showed an effect of 50% or more. Effects have a minus sign here. Only a selection was taken, and strong results are over-represented in it overall.

What follows are compounds tested against human ether-à-go-go-related gene (hERG) potassium channel (human, UniProt Q12809) (assay: primary screen, population patch clamp on CHO cells stably expressing hERG; higher = less effect of the substance).
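Further: peak tail current of the secondary pulse compared with the same well before compound.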

Chain of human ether-à-go-go-related gene (hERG) potassium channel (Q12809 whole entry, looked up): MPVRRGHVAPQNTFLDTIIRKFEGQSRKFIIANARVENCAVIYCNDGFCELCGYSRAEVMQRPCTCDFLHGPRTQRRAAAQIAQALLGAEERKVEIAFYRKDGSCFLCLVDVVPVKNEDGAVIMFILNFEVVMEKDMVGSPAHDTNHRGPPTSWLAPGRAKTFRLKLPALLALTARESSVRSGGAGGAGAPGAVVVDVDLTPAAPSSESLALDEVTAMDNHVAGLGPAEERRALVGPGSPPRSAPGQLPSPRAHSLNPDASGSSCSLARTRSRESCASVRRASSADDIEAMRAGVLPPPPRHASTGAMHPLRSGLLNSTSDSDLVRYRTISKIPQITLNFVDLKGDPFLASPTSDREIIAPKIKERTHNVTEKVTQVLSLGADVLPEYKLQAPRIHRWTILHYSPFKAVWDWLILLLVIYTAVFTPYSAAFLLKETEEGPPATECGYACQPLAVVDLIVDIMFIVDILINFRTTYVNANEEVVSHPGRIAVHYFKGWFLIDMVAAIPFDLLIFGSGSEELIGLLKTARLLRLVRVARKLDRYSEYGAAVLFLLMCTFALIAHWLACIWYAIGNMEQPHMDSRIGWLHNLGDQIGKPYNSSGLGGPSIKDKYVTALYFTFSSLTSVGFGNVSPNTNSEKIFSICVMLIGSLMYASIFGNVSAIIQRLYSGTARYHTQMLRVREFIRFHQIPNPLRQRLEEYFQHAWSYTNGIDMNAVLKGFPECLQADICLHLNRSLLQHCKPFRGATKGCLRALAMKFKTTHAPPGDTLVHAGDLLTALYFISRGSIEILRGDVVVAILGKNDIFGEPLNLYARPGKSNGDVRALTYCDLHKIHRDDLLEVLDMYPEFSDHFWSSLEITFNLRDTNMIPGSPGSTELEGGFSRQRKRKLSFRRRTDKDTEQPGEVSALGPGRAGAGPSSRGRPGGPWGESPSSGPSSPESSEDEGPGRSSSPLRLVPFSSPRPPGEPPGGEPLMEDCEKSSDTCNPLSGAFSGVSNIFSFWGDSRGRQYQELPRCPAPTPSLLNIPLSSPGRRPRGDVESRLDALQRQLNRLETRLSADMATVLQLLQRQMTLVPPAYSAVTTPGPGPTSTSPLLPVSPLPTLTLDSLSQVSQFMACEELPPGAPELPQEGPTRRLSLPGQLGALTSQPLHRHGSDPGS

SMILES	hERG current change (%, negative = inhibition) at 10uM [%]
N#Cc1nc(COc2ccccc2Cl)oc1NCc1ccc(F)cc1	0.159
O=C(/C=C/c1ccc([N+](=O)[O-])cc1)Nc1cccnc1	-62.7
COC(=O)c1ccccc1NC(=O)N1CCN(S(=O)(=O)c2ccc(Cl)cc2)CC1	7.58
Br.CCCCCCCCCCn1c2c(c(=N)c3c1CCC3)CCC2	-78.9
Cc1ccc(OCC(=O)N2CCc3ccccc3C2)cc1	-3.37
CN(CCCC(=O)NCc1ccc2c(c1)OCO2)S(=O)(=O)c1ccc([N+](=O)[O-])cc1	-68.1
O=C(NC1CCCCC1)C(c1ccco1)N(C(=O)c1csnn1)c1cccc(Cl)c1 (stereo not shown)	4.93
CC1CCc2sc(C(=O)NN)cc2C1 (stereo not shown)	21.1
O=C(COc1ncnc2ccccc12)Nc1ccc(Cl)c([N+](=O)[O-])c1	-7.85
COC(=O)c1c(NC(=O)c2ccccc2F)sc2c1C(C(=O)OC)CC2 (stereo not shown)	9.38
Cc1ccc(CN2CCN(C(=O)CCc3ccccc3)CC2)cc1	-19.1
CCOC(=O)c1[nH]c2ccccc2c1N=CN(CC)CC	-60.8
Cc1nc(NCc2cccnc2)c2c3c(sc2n1)CCCC3	-70.2
O=C1CC(c2ccccc2)CC(O)=C1C=NCCc1ccccc1 (stereo not shown)	6.57
CC(=O)Nc1ccc(Oc2cc(NC(C)=O)cc([N+](=O)[O-])c2)cc1	6.36
O=C(CC(=O)N1CCN(c2ccccn2)CC1)Nc1ccc2nc3n(c(=O)c2c1)CCCCC3	-17.9
CCN(CC)C(=O)c1ccc(NC(=O)Cn2nc(C)c3ccccc3c2=O)cc1	-10.3
O=C(O)CCSc1nnc(-c2ccccc2)n1-c1ccccc1	-3.32
Cc1cc(Cl)ccc1OCCCC(=O)NCCCn1ccnc1	-68.1
COc1cccc(CN2CCC(C(=O)N3CCN(Cc4ccc5c(c4)OCO5)CC3)CC2)c1	-19.8
CSc1nc(N(C)C)c2ccccc2n1	-19
COc1ccc(Oc2nnc(-c3ccc(C)cc3)c3ccccc23)cc1	5.64
O=C(C1CCC(C(=O)N2CCCCC2)CC1)N1CCCCC1 (stereo not shown)	6.09
COc1cccc(CNC(=O)C2CCN(Cc3cnn(-c4ccccc4)c3-n3cccc3)CC2)c1	-71.3
CCOc1ccc(C(=O)OCC(=O)NC2CCCC2)cc1OCC	8.34
CCN(CC)C(=O)CSc1nnc(CNc2ccc(F)cc2)o1	1.13
O=C(CCS(=O)(=O)Cc1ccccc1)N1CCc2ccccc2C1	-0.206
CCCCn1nc(NC(=O)CCC)c2cc3cc(OC)ccc3nc21	-3.42
